Data published in PubChem BioAssay (Tox21).
Results filed as inconclusive are left out. A number with no mark means an inactive call. Activity calls are given as the source filed them. The call rests on the fitted dose curve; in most records, active means well fitted activation curve with a large enough effect in the signal ratio in the repeat runs (not every such curve was filed as active); inconclusive means weak or mixed curves, or effect the other way; inactive means flat fitted curve, though single readings scatter; the % refers to the signal ratio.

target: Bile acid receptor (Homo sapiens) (UniProt Q96RI1); assay: qHTS assay to identify small molecule agonists of the farnesoid-X-receptor (FXR) signaling pathway (AID 743220); settings: HEK293T FXR-UAS-bla, beta-lactamase FRET ratio, 16 h; series mostly up to 62.6 µM; activation: at the top concentration
Sequence (Q96RI1 whole entry, looked up): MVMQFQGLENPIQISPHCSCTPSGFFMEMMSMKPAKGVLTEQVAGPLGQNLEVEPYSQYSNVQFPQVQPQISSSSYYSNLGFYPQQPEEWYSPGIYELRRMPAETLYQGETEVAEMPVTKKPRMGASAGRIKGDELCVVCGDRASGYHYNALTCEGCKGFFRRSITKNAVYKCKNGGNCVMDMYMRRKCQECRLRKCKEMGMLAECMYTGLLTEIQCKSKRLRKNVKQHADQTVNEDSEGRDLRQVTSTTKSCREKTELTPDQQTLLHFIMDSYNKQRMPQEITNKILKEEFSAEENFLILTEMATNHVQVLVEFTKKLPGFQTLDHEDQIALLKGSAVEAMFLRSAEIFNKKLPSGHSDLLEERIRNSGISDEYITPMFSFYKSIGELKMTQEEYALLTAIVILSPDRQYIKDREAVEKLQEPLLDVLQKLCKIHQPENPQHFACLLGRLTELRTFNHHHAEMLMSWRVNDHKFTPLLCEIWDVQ
From the text: National Center for Advancing Translational Sciences [NCATS]
NIH Chemical Genomics Center [NCGC]
U.S. Environmental Protection Agency [EPA]
National Institutes of Environmental Health Sciences [NIEHS]
National Toxicology Program [NTP]
U.S. Food and Drug Administration [FDA]
The farnesoid-X-receptor (FXR), a nuclear hormone receptor, is highly expressed in liver, intestine, kidney and adrenal cortex. Natural ligands of FXR are the bile acids (Cholic acid, Chenodeoxy cholic acid etc). FXR is an important regulator of diverse metabolic pathways, including the bile acid homeostasis, lipid and glucose metabolisms. FXR regulates the expression of target genes by binding either as a monomer or as a heterodimer with the retinoid X receptor (RXR). Numerous studies have reported that FXR exerts protective function during cholestasis, diabetes, liver regeneration, and cancer. To identify compounds that activate FXR signaling, GeneBLAzer FXR-UAS-bla HEK 293T cell line (Invitrogen, Carlsbad, CA) containing a beta-lactamase reporter gene under the control of a UAS response element was used to screen the Tox21 10K compound library.
Tox21 Assay Protocol Summary:
FXR-bla cells were dispensed at 5000 cells/5uL/well in 1536-well black wall/clear bottom plates using a Multidrop Combi (Thermo Fisher Scientific, Waltham, MA) dispenser. After the assay plates were incubated at 37C and 5% CO2 for 5 h, 23 nL of compounds dissolved in DMSO, positive controls or DMSO only was transferred to the assay plate by a Pintool station (Kalypsys, San Diego, CA). The assay plates were incubated at 37C for 16 h. After 1 uL of LiveBLAzerTM B/G FRET substrate was added using a Bioraptr Flying Reagent Dispenser (FRD) workstation (Beckman Coulter, Indianapolis, IN), the plates were incubated at room temperature for 2 h, and fluorescence intensity was measured by an Envision plate reader (PerkinElmer, Shelton, CT).
On the % scale 0 is the no-effect control and ±100 the full control effect; potency means the concentration at half of the fitted maximal effect.

| Structure (SMILES) | activation | Potency |
| --- | --- | --- |
| Clc1cc(Cl)nc(Cl)n1 | 1.33% [at 81.1 µM] |  |
| NCCNCCO | 0.597% [at 81.1 µM] |  |
| C[C@@H](CN(C)C)CN1c2ccccc2Sc2ccccc21 | -1.76% |  |
| CC(C)c1nc(CN(C)C(=O)N[C@H](C(=O)N[C@@H](Cc2ccccc2)C[C@H](O)[C@H](Cc2ccccc2)NC(=O)OCc2cncs2)C(C)C)cs1 | -3.63% |  |
| O=C=Nc1ccc(Cl)c(Cl)c1 | 0.192% |  |
| CC1(C)O[C@@H]2C[C@H]3[C@@H]4C[C@H](F)C5=CC(=O)C=C[C@]5(C)[C@H]4[C@@H](O)C[C@]3(C)[C@]2(C(=O)CO)O1 | -3.08% |  |
| COC(=O)[C@H]1[C@H]2C[C@@H]3c4[nH]c5cc(OC)ccc5c4CCN3C[C@H]2C[C@@H](OC(=O)/C=C/c2ccc(O)c(OC)c2)[C@@H]1OC | 1.76% |  |
| O=[N+]([O-])c1ccc(O/N=C/c2cc(Br)c(O)c(Br)c2)c([N+](=O)[O-])c1 | 6.86% |  |
| CN(C(=O)CN(CCO)CC(=O)N(C)C(C)(C)Cc1ccccc1)C(C)(C)Cc1ccccc1 | -1.38% |  |
| Nc1ncnc2c1ncn2[C@H]1CC[C@@H](CO)O1 | 0.0141% [at 81.1 µM] |  |
| C(=C\c1ccccc1)/c1ccccc1 | -1.08% [at 81.1 µM] |  |
| c1ccc2sc(SN(C3CCCCC3)C3CCCCC3)nc2c1 | -0.171% [at 81.1 µM] |  |
| CCCCCCCC/C=C\CCCCCCCCCCCC(=O)O | 0.65% [at 81.1 µM] |  |
| CCCC(C(=O)OCCN(CC)CC)(c1ccccc1)c1ccccc1 | -0.119% |  |
| FC(F)(F)c1ccccc1Cl | -3.41% [at 81.1 µM] |  |
| COC(=O)c1nc(Cl)c(Cl)nc1N |  | 29.8 µM (active) |
| CC(=O)NC1(c2cccc(F)c2)CCN(CC[C@@]2(c3ccc(Cl)c(Cl)c3)CN(c3ccccc3)C(=O)CO2)CC1 | 3.22% |  |
| CCOC(=O)OC(C)OC(=O)[C@@H]1N2C(=O)[C@@H](NC(=O)[C@H](N)c3ccccc3)[C@H]2SC1(C)C (stereo not given in full) | 0.652% |  |
| Cc1ccccc1S | 2.97% |  |
| OC[C@H]1O[C@@H](n2cnc3c(=S)nc[nH]c32)[C@H](O)[C@@H]1O | -0.0369% |  |

| Structure (SMILES) | activation | Potency |
| --- | --- | --- |
| Nc1ccc(N=Nc2ccccc2)c(N)c1 | 0.293% |  |
| CCC(C)COC(C)=O (stereo not given) | 0.167% |  |
| C=C(C)C(=O)OCCOCCOC(=O)C(=C)C | -0.698% |  |
| Cc1c(C)c2c(c(C)c1OC(=O)CCC(=O)OCCO)CC[C@@](C)(CCC[C@H](C)CCC[C@H](C)CCCC(C)C)O2 | 8.29% |  |
| CC(=O)OCC[N+](C)(C)C | 7.14% |  |
| CC(CCC(=O)O)C(=O)O (stereo not given) | 1.44% |  |
| Cc1cc(C)c(N)cc1C | -0.553% |  |
| CC(C)=CC(=O)C=C(C)C | -3.63% |  |
| c1ccc(C[n+]2cccc3ccccc32)cc1 | 0.11% |  |
| O=C(Cn1ccnc1[N+](=O)[O-])NCCO | 0.592% |  |
| N#CCCN(CCO)CCO | -1.64% |  |
| CN(C)CCN1C(=O)c2ccccc2N(C)c2ccccc21 | 1.85% |  |
| CC(C)COCC(CN(Cc1ccccc1)c1ccccc1)N1CCCC1 (stereo not given) | 0.271% |  |
| Oc1cccc(Nc2ccccc2)c1 | 3.65% [at 81.1 µM] |  |
| CCN(CC)CCNC(=O)COc1ccc(OC)cc1 | -0.508% |  |
| C/C=C\C/C=C/CCCCCCCCOC(C)=O | -0.269% |  |
| C=C1c2cccc(O)c2C(O)=C2C(=O)[C@]3(O)C(O)=C(C(N)=O)C(=O)[C@@H](N(C)C)[C@@H]3[C@@H](O)[C@H]12 | -0.0677% |  |
| Cc1cccc(N(C)C(=S)Oc2ccc3c(c2)CCC3)c1 | 0.576% |  |
| O=C(CCc1ccc(O)cc1)c1c(O)cc(O)cc1O | -0.754% [at 81.1 µM] |  |
| O=[N+]([O-])c1cc(C2CCCCC2)c(O)c([N+](=O)[O-])c1 | -3.63% |  |
